Assay results: PubChem BioAssay (NCATS)
Records with an inconclusive call do not appear. Activity calls are given as the source filed them. Unless noted, calls come from the whole dose curve; as a rule, active = well fitted curve in the direction sought with a large enough effect; inconclusive = small, poorly fitted or top-dose-only effect, or another doubt; inactive = no such curve, though single readings can be large; an effect the other way counts as inactive or inconclusive.

Legend:
[1] = Cell Viability - BJ (AID 421; calls by dose curve;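 note: potency is the fitted concentration of half-maximal effect; cells exposed to compound for 40 hours at 37 °C before readout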); settings: BJ fibroblast viability, qHTS
Procedure, shortened: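 Quantitative HTS: ATP depletion in BJ cells after 40 hr compound exposure in complete culture medium, detected with CellTiter-Glo; AC50 from standard Hill fits.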

[2] = Cell Viability - Jurkat (AID 426;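 active = dose-dependent loss of cell ATP signal giving a full or clear fitted curve, ranked by lower potency value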; note: potency is the fitted concentration of half-maximal effect); settings: qHTS
Procedure, shortened: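 qHTS, 1536-well; Jurkat E6-1, 5000 cells/well, complete medium; cpd 40 hr, 37 °C; CellTiter-Glo 20 min RT; luminescence. AC50 by Hill fit.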

[3] = Cell Viability - Hek293 (AID 427;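 active = compounds whose dose-response curve shows a full or clear partial loss of cell viability, called from curve shape rather than a numeric limit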;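 note: potency is the fitted concentration of half-maximal effect; cells exposed to compound for 40 hours at 37 °C before reading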); settings: qHTS
Procedure, shortened: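 AC50 values derive from Hill-modelled concentration-response of ATP-based luminescence, normalized between DMSO-only and 100 uM tamoxifen controls. Cells were exposed in complete culture medium for 40 hr at 37 °C before detection.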

[4] = Cell Viability - HepG2 (AID 433; calls by dose curve;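 note: potency is the fitted concentration of half-maximal effect; potency for ATP loss meaning cytotoxicity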); settings: qHTS
Procedure, shortened: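 ATP luminescence (CellTiter-Glo) after 40 h compound exposure, 37 °C, HepG2, 1500 cells/well, complete medium. Normalized: DMSO = basal, 100 uM tamoxifen = 100% inhibition. AC50 via standard Hill equation.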

[5] = Cell Viability - MRC5 (AID 434; calls by dose curve;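 note: potency is the fitted concentration of half-maximal effect; potency reflects cytotoxicity seen as loss of intracellular ATP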); settings: MRC5 lung fibroblast viability, qHTS
Procedure, shortened: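 MRC5 normal human lung fibroblasts (1500/well) were treated with compounds for 40 hr at 37 °C in complete medium, and viable cells were measured as intracellular ATP by CellTiter-Glo luminescence. AC50 came from Hill fits, normalized to DMSO and 100 uM tamoxifen.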

[6] = Cell Viability - SK-N-SH (AID 435; calls by dose curve; note: potency is the fitted concentration of half-maximal effect); settings: SK-N-SH neuroblastoma cell viability qHTS
Procedure, shortened: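 CellTiter-Glo ATP luminescence, 20 min RT read; cells pre-plated 5 hr, compound 40 hr at 37 °C, 1500 cells/well, complete medium. Normalized DMSO = 0, 100 uM tamoxifen = 100% inhibition; Hill-fit AC50.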

[7] = target: Mitogen-activated protein kinase 10 (Mus musculus) (UniProt Q61831); experiment: JNK3 AlphaScreen Assay (AID 530; active = well fitted curve in either direction with a large enough effect, not every such curve was filed as active;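 note: kinase came from lysate of stimulated human HepG2 cells; signal reports phosphorylation of biotinylated GST-cJun 1-79 at Ser73 with 10 µM ATP; % is set by controls: 0 for no effect and ±100 for the full control effect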); settings: JNK3 lysate, c-Jun phosphorylation; series mostly up to 57.1 µM
Procedure, shortened: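 Inhibitors reduce antibody binding to phosphorylated biotin-cJun, lowering AlphaScreen luminescence. Lysates from HepG2 cells pre-activated by IL-1beta plus TNF-alpha supplied JNK3; compounds were titrated.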

[8] = Cell Viability - N2a (AID 540); settings: N2a mouse neuroblastoma cell viability; activity change, negative = cytotoxicity: at 92.2 µM (top of the series);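 note: plate controls were DMSO alone for no effect and tamoxifen control for full effect; nearly all actives have a fitted effect of over 45% in size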
Procedure, shortened: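 Luminescent ATP signal (CellTiter-Glo, 20 min at room temperature) served as the viability read-out after N2a cells were treated with compounds for 40 hours at 37 °C. Concentration-response data were fitted to the Hill equation for AC50.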

[9] = Cell Viability - NIH 3T3 (AID 541); settings: NIH 3T3 cell viability, qHTS; activity change, negative = cytotoxicity: at 92.2 µM (top of the series);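 note: plate controls were DMSO alone for no effect and tamoxifen positive control for full effect; nearly all actives have a fitted effect of over 25% in size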
Procedure, shortened: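 Luminescent ATP signal (CellTiter-Glo) served as the viability read-out after NIH 3T3 cells were exposed to compounds over a concentration range for 40 hr at 37 °C. Hill-equation modelling of concentration-response data gave AC50.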

[10] = Cell Viability - H-4-II-E (AID 543); settings: H-4-II-E rat hepatoma viability; series mostly up to 92.2 µM; note: % is set by controls: 0 for no effect and ±100 for the full control effect; nearly all actives have a fitted effect of over 35% in size
Procedure, shortened: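 Luminescent ATP signal (CellTiter-Glo) served as the viability read-out, with cytotoxicity seen as a concentration-dependent ATP drop. Cells were treated for 40 hours in complete medium. AC50 values derive from Hill-equation modelling.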

[11] = Cell Viability - SH-SY5Y (AID 544); settings: SH-SY5Y neuroblastoma cell viability; viability change, negative = cytotoxic: at 92.2 µM (top of the series); note: nearly all actives have a fitted effect of over 55% in size
Procedure, shortened: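 Luminescent ATP read-out (CellTiter-Glo) measures loss of viable SH-SY5Y neuroblastoma cells after 40 hr compound exposure at 37 °C. AC50 values derive from standard Hill modelling of qHTS concentration-response data.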

[12] = Cell Viability - Renal Proximal Tubule (AID 545); settings: renal proximal tubule cells viability, primary cells of rat origin; series mostly up to 91.7 µM; note: nearly all actives have a fitted effect of over 40% in size
Procedure, shortened: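 Rat kidney proximal tubule cells, freshly isolated; 1000 cells/well, 5 hr settle, compound 40 hr 37 °C. CellTiter-Glo 20 min RT, luminescence read. AC50 by standard Hill fit.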

[13] = Cell Viability - Mesenchymal (AID 546); settings: mesenchymal cells viability, qHTS; series mostly up to 91.7 µM;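 note: cells exposed to compound for 40 hours before reading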
Procedure, shortened: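 Normal human renal glomerulus-derived kidney mesenchymal cells, 1000 per well in complete medium, were treated with compounds for 40 hr at 37 °C. Viability was read as intracellular ATP by CellTiter-Glo luminescence; AC50 values came from Hill-equation fits of qHTS concentration-response data.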

[14] = Cellular Toxicity (caspase-3) Jurkat (AID 655); settings: Jurkat caspase-3 activation, luminescence; caspase-3 activation: at 92.2 µM (top of the series), DMSO = 0%, tamoxifen = 100%;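 note: cells exposed to compound for 16 h at 37 °C before reading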
Procedure, shortened: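 Luminescent caspase-3/7 readout (aminoluciferin substrate cleavage) in human T-cell leukemia Jurkat cells after 16 hr compound exposure. Concentration-response normalized to DMSO and 100 uM tamoxifen; AC50 by standard Hill equation.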

[15] = Cellular Toxicity (caspase-3) HUV-EC-C (AID 656); settings: HUV-EC-C cells, caspase-3 activation (apoptosis), vehicle = 0, 100 µM tamoxifen = 100%; series mostly up to 92.2 µM
Procedure, shortened: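 Luminescent caspase-3/7 activation (aminoluciferin substrate cleavage) in HUV-EC-C cells after 16 hr compound exposure, 37°C. Signal normalized to DMSO basal and 100 uM tamoxifen as 100%; AC50 from concentration-response fitted with the Hill equation.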

[16] = Cellular Toxicity (caspase-3) SHSY5Y (AID 657); settings: SH-SY5Y caspase-3 activation, DMSO zero, 10 µM staurosporine = 100%; series mostly up to 91.7 µM;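 note: cells exposed to compound for 16 hours at 37 °C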
Procedure, shortened: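 Luminescent caspase-3/7 readout (aminoluciferin release) in SH-SY5Y cells after 16 h compound exposure in complete medium. Activity scaled between DMSO basal and 10 uM staurosporine as 100%; concentration-response fitted to Hill equation for AC50.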

[17] = Cellular Toxicity (caspase-3) BJ (AID 658); settings: BJ fibroblasts, luminescence, normalized: DMSO 0%, staurosporine 100%; series mostly up to 91.7 µM;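 note: cells exposed to compound for 16 hours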
Procedure, shortened: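 Luminescent aminoluciferin-substrate cleavage reports caspase 3/7 activity in normal human BJ fibroblasts after 16 hr compound exposure at 37 °C. Normalized to DMSO (basal) and 10 uM staurosporine (100%); AC50 from Hill fit of concentration-response.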

[18] = Cellular Toxicity (caspase-3) MRC-5 (AID 659); settings: MRC-5 cells, luminescence, normalized: DMSO 0%, 10 µM staurosporine 100%; series mostly up to 91.7 µM;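 note: cells exposed to compound for 16 h at 37 °C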
Procedure, shortened: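 Luminescence from caspase-cleaved aminoluciferin substrate (Caspase-Glo 3/7, 1 hr RT) reports caspase 3/7 activity in MRC-5 lung fibroblasts after 16 hr compound exposure. Normalized to DMSO basal and 10 uM staurosporine as 100%; AC50 from Hill fits.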

[19] = Cellular Toxicity (caspase-3) HepG2 (AID 654); settings: HepG2 caspase-3 activation, luminescence; series mostly up to 92.2 µM;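 note: cells exposed to compound for 16 hours before reading; 0% = DMSO alone and 100% = caspase signal from 100 µM tamoxifen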
Procedure, shortened: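 Cells plated 5 hr at 37 °C, compound added, incubated 16 hr at 37 °C. Caspase-Glo 3/7 reagent followed, 20 min at room temperature, then luminescence read. Activation scored as signal increase; AC50 from Hill fit.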

[20] = Cell Viability - HUV-EC-C (AID 542); settings: HUV-EC-C endothelial cell viability, qHTS; series mostly up to 92.2 µM; note: % is set by controls: 0 for no effect and ±100 for the full control effect; nearly all actives have a fitted effect of over 35% in size
Procedure, shortened: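 qHTS cytotoxicity: HUV-EC-C, 1000 cells/well, 5 hr settle, compound 40 hr 37 °C, CellTiter-Glo, luminescence. AC50 via Hill equation.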

C[C@@H]1CC2(OC[C@]3(C)O[C@H]23)O[C@H]2C[C@@]3(C)[C@@H]4CC[C@H]5C(C)(C)C(O[C@@H]6OC[C@@H](O)[C@H](O)[C@H]6O)CC[C@@]56C[C@@]46CC[C@]3(C)[C@@H]12 (some centres not stated)
inactive: Potency [1] > 92 µM | Potency [2] > 92 µM | Potency [3] > 92 µM | Potency [4] > 92 µM | Potency [5] > 92 µM | Potency [6] > 92 µM | outcome [7] | activity change, negative = cytotoxicity [8] 11% | Potency [9] | Potency [10] | Potency [11] | Potency [12] | Potency [13] | caspase-3 activation [14] 2.9% | outcome [15] | outcome [16] | outcome [17] | outcome [18]

C=CCCCC
inactive: Potency [1] > 92 µM | Potency [2] > 92 µM | Potency [3] > 92 µM | Potency [4] > 92 µM | Potency [5] > 92 µM | Potency [6] > 92 µM | outcome [7] | activity change, negative = cytotoxicity [8] 6.23% | Potency [9] | Potency [10] | Potency [11] | Potency [12] | Potency [13] | Potency [19] | caspase-3 activation [14] 0.169% | outcome [15] | outcome [16] | outcome [17] | outcome [18]

CC(N)CN (configuration not stated)
inactive: Potency [1] > 92 µM | Potency [2] > 92 µM | Potency [3] > 92 µM | Potency [4] > 92 µM | Potency [5] > 92 µM | Potency [6] > 92 µM | outcome [7] | activity change, negative = cytotoxicity [8] 3.26% | Potency [9] | Potency [20] | Potency [11] | Potency [13] | caspase-3 activation [14] 2.43% | outcome [15] | outcome [16] | outcome [17] | outcome [18]

O=Cc1ccc(C(=O)O)cc1
inactive: Potency [1] > 92 µM | Potency [2] > 92 µM | Potency [3] > 92 µM | Potency [4] > 92 µM | Potency [5] > 92 µM | Potency [6] > 92 µM | outcome [7] | activity change, negative = cytotoxicity [8] -12.7% | Potency [9] | Potency [20] | Potency [11] | Potency [13] | Potency [19] | caspase-3 activation [14] 0.522% | outcome [15] | outcome [16] | outcome [17] | outcome [18]

Cc1cccc2sc(N)nc12
inactive: Potency [1] > 92 µM | Potency [2] > 92 µM | Potency [3] > 92 µM | Potency [4] > 92 µM | Potency [5] > 92 µM | Potency [6] > 92 µM | outcome [7] | activity change, negative = cytotoxicity [8] -1.12% | Potency [9] | Potency [10] | Potency [11] | Potency [12] | Potency [13] | Potency [19] | outcome [15] | outcome [16] | outcome [17] | outcome [18]

BrC(Br)C(Br)Br
inactive: Potency [1] > 92 µM | Potency [2] > 92 µM | Potency [3] > 92 µM | Potency [4] > 92 µM | Potency [5] > 92 µM | Potency [6] > 92 µM | outcome [7] | activity change, negative = cytotoxicity [8] 7.56% | Potency [9] | Potency [20] | Potency [12] | Potency [19] | caspase-3 activation [14] 0.993% | outcome [15] | outcome [16] | outcome [17] | outcome [18]

C=CCOC(=O)COCCC(C)C
inactive: Potency [1] > 92 µM | Potency [2] > 92 µM | Potency [3] > 92 µM | Potency [4] > 92 µM | Potency [5] > 92 µM | Potency [6] > 92 µM | outcome [7] | activity change, negative = cytotoxicity [8] -4.01% | Potency [9] | Potency [10] | Potency [11] | Potency [12] | Potency [13] | Potency [19] | caspase-3 activation [14] -0.573% | outcome [15] | outcome [16] | outcome [17] | outcome [18]

CC(=O)Nc1ccc(N)cc1
inactive: Potency [1] > 92 µM | Potency [2] > 92 µM | Potency [3] > 92 µM | Potency [4] > 92 µM | Potency [5] > 92 µM | Potency [6] > 92 µM | outcome [7] | activity change, negative = cytotoxicity [8] 4.55% | Potency [9] | Potency [10] | Potency [11] | Potency [12] | Potency [13] | Potency [19] | caspase-3 activation [14] 0.0249% | outcome [15] | outcome [16] | outcome [17]

COc1cccc2sc(N)nc12
inactive: Potency [1] > 92 µM | Potency [2] > 92 µM | Potency [3] > 92 µM | Potency [4] > 92 µM | Potency [5] > 92 µM | Potency [6] > 92 µM | outcome [7] | activity change, negative = cytotoxicity [8] -10.1% | Potency [9] | Potency [10] | Potency [11] | Potency [12] | Potency [19] | caspase-3 activation [14] -0.447% | outcome [15] | outcome [16] | outcome [17] | outcome [18]

CCCCCNCCCCC
inactive: Potency [1] > 92 µM | Potency [2] > 92 µM | Potency [3] > 92 µM | Potency [4] > 92 µM | Potency [5] > 92 µM | Potency [6] > 92 µM | outcome [7] | activity change, negative = cytotoxicity [8] 0.97% | Potency [9] | Potency [10] | Potency [11] | Potency [12] | Potency [13] | Potency [19] | caspase-3 activation [14] -1.44% | outcome [15] | outcome [16] | outcome [17]

Cc1cccc([N+](=O)[O-])c1C(=O)O
inactive: Potency [1] > 92 µM | Potency [2] > 92 µM | Potency [3] > 92 µM | Potency [4] > 92 µM | Potency [5] > 92 µM | Potency [6] > 92 µM | outcome [7] | activity change, negative = cytotoxicity [8] 11.2% | Potency [9] | Potency [10] | Potency [12] | Potency [13] | caspase-3 activation [14] 0.48% | outcome [15] | outcome [16] | outcome [17] | outcome [18]
